The text below walks through data of PubChem BioAssay (NCATS).

Experiment [1] addresses Voltage-gated inwardly rectifying potassium channel KCNH2 (Homo sapiens) (UniProt Q12809). Put plainly: qHTS Assay for Small Molecule Inhibitors of the Human hERG Channel Activity (AID 588834).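 Note: lower thallium flux fluorescence means stronger hERG block; nearly all actives have a fitted effect of over 50% in size.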 Note: potency is the fitted concentration of half-maximal effect. The note with it: U2OS BacMam hERG, FluxOR thallium flux fluorescence; series mostly up to 46.1 µM. A digest of the protocol:
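U2OS cells transduced with hERG via BacMam (MOI ~100), plated 2000/well, loaded with FluxOR thallium dye, compound ~10 min, then stimulation buffer; fluorescence decrease read kinetically; AC50 from Hill fits.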
For orientation: qHTS replaces the single test concentration by a dilution series.

In experiment [2] the target is Glutaminase kidney isoform, mitochondrial (Homo sapiens) (UniProt O94925). Briefly: qHTS for Inhibitors of Glutaminase (GLS): LOPAC Validation (AID 624146). Note: nearly all actives have a fitted effect of over 60% in size. Note: potency is the fitted concentration of half-maximal effect. Conditions: glutaminase enzyme activity inhibition; series mostly up to 46.1 µM. The essentials:
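hKGA in 45 mM KH2PO4 pH 8.2, 0.02% Tween-20 with pin-transferred compounds; 1 mM L-glutamine (stock) plus glutamate oxidase/HRP/Amplex Red coupling added. Fluorescence read initially and after 30 min at RT.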

Experiment [3] in a line: qHTS of Trypanosoma Brucei Inhibitors: LOPAC Validation (AID 624147). The note with it: purified enzyme assay, luminescence, 45 min; series mostly up to 57.5 µM. A digest of the protocol: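 Readout: single end-point luminescence (Kinase-Glo Plus, 10 min). Reaction conditions were TbPYK/substrate plus 130 uM ADP, 45 min at RT, pH 7.2 TEA buffer. No-enzyme wells served as controls, and data were normalized before concentration-response fitting.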

The nature of experiment [4]: qHTS of Nrf2 Activators: LOPAC Validation (AID 624149). The note with it: Nrf2/ARE reporter cell assay; series mostly up to 46.1 µM. A digest of the protocol:
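Luminescence read-out of ARE-luciferase activation: AREc32_Fluc cells treated with compounds for 24 hr at 37 deg C, then lysed with Steady-Glo for 30 min at room temperature before reading.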

Experiment [5] is described as follows: HTS Assay for Allosteric Antagonists of the Human D2 Dopamine Receptor: Hit Validation in HTRF (AID 624455).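 Note: stable D1 dopamine receptor cell line scored for blocking the D1 response.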 The note with it: Cells stably expressing D1 dopamine receptor, inhibition mode; series mostly up to 46.1 µM. A digest of the protocol: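 First, antagonism was screened by calcium flux in a force-coupled, inducible Hek293 Trex D2 line challenged with EC80 dopamine. Hits then went into an HTRF assay in cells stably expressing D1, testing inhibition of the D1 response.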
On the technique in general: Time-resolved FRET reads energy transfer from a long-lived donor to a nearby acceptor.

Experiment [6] concerns the target Glucagon-like peptide 1 receptor (Homo sapiens) (UniProt P43220). Briefly: qHTS of GLP-1 Receptor Agonists: LOPAC Validation (AID 624148).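 Note: luminescence from a luciferase reporter switched on by cAMP; higher luminescence signal means agonism.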 Conditions: GLP-1R agonist cell assay; series mostly up to 46.1 µM. A digest of the protocol:
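Agonism scored as increased luciferase luminescence driven by cAMP in HEK293 clones carrying GLP-1R. Cells settled 12 hours, received compound for 4-6 hr at 37 deg C, 5% CO2, and were read after 12 min detection reagent at RT.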

Inconclusive results are not listed. Activity calls are given as the source filed them. Calls come from the whole dose curve; as a rule, active = well fitted curve in the direction sought with a large enough effect; inconclusive = small, poorly fitted or top-dose-only effect, or another doubt; inactive = no such curve, though single readings can be large; an effect the other way counts as inactive or inconclusive.

Voltage-gated inwardly rectifying potassium channel KCNH2 (Homo sapiens), sequence (Q12809 whole entry, looked up): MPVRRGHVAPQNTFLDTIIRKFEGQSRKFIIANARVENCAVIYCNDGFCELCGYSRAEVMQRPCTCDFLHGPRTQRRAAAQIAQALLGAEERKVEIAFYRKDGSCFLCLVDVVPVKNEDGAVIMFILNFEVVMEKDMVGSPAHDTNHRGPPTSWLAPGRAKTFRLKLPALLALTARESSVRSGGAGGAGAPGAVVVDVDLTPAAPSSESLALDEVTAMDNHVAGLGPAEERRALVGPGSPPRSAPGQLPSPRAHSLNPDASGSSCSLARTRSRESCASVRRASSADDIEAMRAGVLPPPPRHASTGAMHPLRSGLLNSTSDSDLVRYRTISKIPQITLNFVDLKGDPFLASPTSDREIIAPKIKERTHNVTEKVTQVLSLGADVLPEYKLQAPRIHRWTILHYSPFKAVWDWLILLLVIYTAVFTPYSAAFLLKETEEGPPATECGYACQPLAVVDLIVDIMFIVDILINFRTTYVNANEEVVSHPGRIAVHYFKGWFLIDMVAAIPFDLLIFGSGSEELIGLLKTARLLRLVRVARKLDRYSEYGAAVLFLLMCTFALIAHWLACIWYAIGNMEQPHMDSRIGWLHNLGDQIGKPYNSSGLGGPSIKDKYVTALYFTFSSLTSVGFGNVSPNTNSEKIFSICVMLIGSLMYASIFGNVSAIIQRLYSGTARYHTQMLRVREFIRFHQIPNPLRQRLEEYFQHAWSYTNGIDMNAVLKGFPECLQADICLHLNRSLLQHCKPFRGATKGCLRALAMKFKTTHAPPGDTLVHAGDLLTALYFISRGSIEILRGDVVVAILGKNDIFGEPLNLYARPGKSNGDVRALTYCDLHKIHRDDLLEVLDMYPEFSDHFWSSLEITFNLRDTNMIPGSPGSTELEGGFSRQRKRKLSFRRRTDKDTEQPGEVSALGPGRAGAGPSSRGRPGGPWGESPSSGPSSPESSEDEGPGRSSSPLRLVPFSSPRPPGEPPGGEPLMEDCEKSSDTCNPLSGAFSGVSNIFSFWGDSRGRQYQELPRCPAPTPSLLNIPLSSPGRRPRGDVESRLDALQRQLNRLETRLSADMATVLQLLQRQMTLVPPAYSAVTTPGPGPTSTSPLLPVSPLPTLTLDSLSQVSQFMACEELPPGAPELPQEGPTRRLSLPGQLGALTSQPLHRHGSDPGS
Glucagon-like peptide 1 receptor (Homo sapiens), sequence (P43220 whole entry, looked up): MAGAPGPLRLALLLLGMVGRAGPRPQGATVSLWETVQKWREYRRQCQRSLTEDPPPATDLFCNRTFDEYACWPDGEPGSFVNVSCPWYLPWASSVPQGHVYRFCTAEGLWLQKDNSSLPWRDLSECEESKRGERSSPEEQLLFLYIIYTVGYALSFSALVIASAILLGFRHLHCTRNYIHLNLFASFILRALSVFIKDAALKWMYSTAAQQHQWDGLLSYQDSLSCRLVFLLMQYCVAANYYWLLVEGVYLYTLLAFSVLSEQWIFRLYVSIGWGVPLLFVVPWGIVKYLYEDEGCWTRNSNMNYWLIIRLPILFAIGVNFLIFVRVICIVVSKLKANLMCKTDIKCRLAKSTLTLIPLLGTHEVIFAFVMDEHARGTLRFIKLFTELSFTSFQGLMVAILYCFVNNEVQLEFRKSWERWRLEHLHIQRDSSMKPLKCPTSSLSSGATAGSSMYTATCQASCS
Glutaminase kidney isoform, mitochondrial (Homo sapiens), sequence (O94925 whole entry, looked up, canonical isoform): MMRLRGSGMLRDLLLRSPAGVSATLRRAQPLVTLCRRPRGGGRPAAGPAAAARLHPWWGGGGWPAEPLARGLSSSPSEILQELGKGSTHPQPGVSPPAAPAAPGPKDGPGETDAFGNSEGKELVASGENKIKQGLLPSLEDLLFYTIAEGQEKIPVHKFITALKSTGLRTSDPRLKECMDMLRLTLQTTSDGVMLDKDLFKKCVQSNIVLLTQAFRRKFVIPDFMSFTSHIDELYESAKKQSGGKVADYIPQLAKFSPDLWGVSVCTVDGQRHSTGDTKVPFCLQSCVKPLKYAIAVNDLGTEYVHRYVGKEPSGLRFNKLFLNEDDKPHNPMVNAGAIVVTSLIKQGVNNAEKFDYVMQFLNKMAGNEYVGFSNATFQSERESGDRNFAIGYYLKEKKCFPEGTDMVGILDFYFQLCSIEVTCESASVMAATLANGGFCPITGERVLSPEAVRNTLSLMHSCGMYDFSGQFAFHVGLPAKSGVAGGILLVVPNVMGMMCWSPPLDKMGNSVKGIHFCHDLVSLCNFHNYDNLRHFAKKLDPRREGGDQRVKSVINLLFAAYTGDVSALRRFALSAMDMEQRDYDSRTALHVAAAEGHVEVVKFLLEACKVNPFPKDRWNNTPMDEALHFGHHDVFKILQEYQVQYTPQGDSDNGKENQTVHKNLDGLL

For `COC1(C2=NCCN2)COc2ccccc2O1` (stereo unspecified), the Potency result in experiment [1], in experiment [2], in experiment [3], in experiment [4] and in experiment [5] was “inactive” each time.
Take `O=C(O)C1CN(CCCP(=O)(O)O)CCN1` (stereo unspecified): the Potency result in experiment [1], in experiment [2], in experiment [6], in experiment [4] and in experiment [5] was “inactive” throughout.
For `CC(=O)NCCc1c[nH]c2ccc(O)cc12`, the Potency result in experiment [1], in experiment [6], in experiment [4] and in experiment [5] was “inactive” each time. Moreover, the Potency in experiment [2] is 1 µM (active).
Consider `CCCCC[C@H](CC(=O)NO)C(=O)N[C@H](C(=O)N1CCC[C@H]1CO)C(C)C`, for which the Potency result in experiment [1], in experiment [3], in experiment [6] and in experiment [5] was “inactive” throughout.
Regarding `Nc1ccc(-c2ccc3ccccc3n2)cc1`, the Potency result in experiment [1], in experiment [3], in experiment [6], in experiment [4] and in experiment [5] was “inactive” each time.
As for `c1ccc2nc(C3=NCCN3)ccc2c1`, the Potency result in experiment [1], in experiment [3], in experiment [6], in experiment [4] and in experiment [5] was “inactive” each time.
In the case of `Cn1c(=O)c2[nH]c(-c3ccc(S(=O)(=O)O)cc3)nc2n(C)c1=O`, the Potency result in experiment [1], in experiment [3], in experiment [6] and in experiment [4] was “inactive” in each case.
For the compound `N#CC(C#N)=C(N)/C(C#N)=C/c1ccc(O)cc1`, the Potency entry in experiment [1], in experiment [3], in experiment [6], in experiment [4] and in experiment [5] was “inactive” in each case.
Turning to `O=c1[nH]ccc2c(O)cccc12`, the Potency result in experiment [1], in experiment [3], in experiment [6], in experiment [4] and in experiment [5] was “inactive” throughout.
With `CCN(CC)CCCCCCCCOC(=O)c1cc(OC)c(OC)c(OC)c1`, in experiment [1], the Potency is 11.2 µM (active). Besides, the Potency result in experiment [3], in experiment [6], in experiment [4] and in experiment [5] was “inactive” in each case.
`Cc1cccc(C(=O)NCN2CCN(c3ccccc3C#N)CC2)c1`: the Potency result in experiment [1], in experiment [3], in experiment [6], in experiment [4] and in experiment [5] was “inactive” each time.
In the case of `COc1ccc(C(=O)NCc2cccnc2)cc1C(=O)NCc1cccnc1`, the Potency entry in experiment [1], in experiment [3], in experiment [6], in experiment [4] and in experiment [5] was “inactive” in each case.
Turning to `N[C@H]1CONC1=O`, the Potency result in experiment [1], in experiment [3], in experiment [6] and in experiment [4] was “inactive” in each case.
Consider `Oc1cc(O)c2c(c1)O[C@H](c1ccc(O)c(O)c1)[C@@H](O)C2`, for which the Potency entry in experiment [1], in experiment [3], in experiment [6], in experiment [4] and in experiment [5] was “inactive” each time.
On to `N[C@H](C(=O)O)[C@H](O)C(=O)O`, for which the Potency result in experiment [1], in experiment [3], in experiment [6], in experiment [4] and in experiment [5] was “inactive” throughout.
Take `CSC(N)=NCCC[C@H](N)C(=O)O`: the Potency entry in experiment [1], in experiment [3], in experiment [6], in experiment [4] and in experiment [5] was “inactive” each time.
As for `COc1ccc2c(c1)c(CC(=O)O)c(C)n2Cc1ccc(Cl)cc1`, the Potency result in experiment [1], in experiment [3], in experiment [6], in experiment [4] and in experiment [5] was “inactive” throughout.
As to `NC/C=C\C(=O)O`, the Potency result in experiment [1], in experiment [3], in experiment [6], in experiment [4] and in experiment [5] was “inactive” each time.
As for `CN(C)C(=O)/N=N/C(=O)N(C)C`, the Potency result in experiment [1], in experiment [2], in experiment [4] and in experiment [5] was “inactive” in each case.
Consider `CCCN(CCc1ccccc1)C1CCc2c(O)cccc2C1` (stereo unspecified), for which the Potency in experiment [1] is 0.355 µM (active). For the same compound, the Potency entry in experiment [3], in experiment [6] and in experiment [4] was “inactive” in each case.
Regarding `O=C(O)/C(=C/c1c(C(=O)O)[nH]c2cc(Cl)cc(Cl)c12)c1ccccc1`, the Potency result in experiment [1], in experiment [3], in experiment [6] and in experiment [5] was “inactive” in each case.
Consider `NC(C(=O)N[C@@H]1C(=O)N2C(C(=O)O)=C(Cl)CS[C@H]12)c1ccccc1` (stereo partly specified), for which the Potency result in experiment [1], in experiment [3], in experiment [6] and in experiment [5] was “inactive” in each case.
`NC1CONC1=O` (stereo unspecified): the Potency entry in experiment [1], in experiment [3], in experiment [6], in experiment [4] and in experiment [5] was “inactive” throughout.
As for `NCC(O)(CS(=O)(=O)O)c1ccc(Cl)cc1` (stereo unspecified), the Potency entry in experiment [1], in experiment [3], in experiment [6] and in experiment [5] was “inactive” throughout.
With `NCCC1CCCC(CCN)N1` (stereo unspecified), the Potency entry in experiment [1], in experiment [3], in experiment [6], in experiment [4] and in experiment [5] was “inactive” in each case.
For the compound `N[C@H](C(=O)O)c1cc(O)cc(O)c1`, the Potency result in experiment [1], in experiment [3], in experiment [6], in experiment [4] and in experiment [5] was “inactive” each time.
On to `O=C(O)c1ccccc1Nc1cccc(OCc2ccc3ccccc3n2)c1`, for which the Potency entry in experiment [1], in experiment [3], in experiment [6], in experiment [4] and in experiment [5] was “inactive” each time.
In the case of `Cc1cc2c(cc1Cl)N(C(=O)Nc1ccnc3ccccc13)CC2`, the Potency entry in experiment [1], in experiment [3], in experiment [6], in experiment [4] and in experiment [5] was “inactive” in each case.
With `N[C@@H](Cc1c[nH]c2ccccc12)C(=O)O`, the Potency result in experiment [1], in experiment [3], in experiment [6], in experiment [4] and in experiment [5] was “inactive” throughout.
Turning to `C=CCN1CCc2c(cc(O)c(O)c2Br)[C@@H](c2ccccc2)C1`, the Potency in experiment [1] was 7.08 µM (active). Further, the Potency result in experiment [3], in experiment [6] and in experiment [4] was “inactive” throughout.
